Measured values published in the supplement of paper PMC4466140.

target: ScBbc1; assay: SPOT peptide array binding signal intensity (averaged, normalized) (arbitrary units (background-subtracted, floor 0; scale differs between SH3 domains)); higher = stronger binding of the SH3 domain to the peptide
Method in brief: (§1)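 E. coli BL21(DE3) was used to express GST-fused SH3 domains from four yeast species, which were then purified on glutathione Sepharose. These were incubated at 10 μg/ml in TBS-based blocking buffer overnight at 4°C on cellulose membranes carrying synthetic 15-mer peptides, in which cysteines were replaced by serines. Binding signal is the replicate average of normalized, background-subtracted spot intensity, in arbitrary units that differ between domains.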

Binder | SPOT peptide array binding signal intensity
QFDLKMPSKPIHNLK | 0.25

target: ScBem1-D1; assay: as above
Method in brief: as §1

Binder | SPOT peptide array binding signal intensity
QFDLKMPSKPIHNLK | ≤ 0

target: ScBzz1-D1; assay: as above
Method in brief: as §1

Binder | SPOT peptide array binding signal intensity
QFDLKMPSKPIHNLK | ≤ 0

target: ScBzz1-D2; assay: as above
Method in brief: as §1

Binder | SPOT peptide array binding signal intensity
QFDLKMPSKPIHNLK | 3.5

target: ScCyk3; assay: as above
Method in brief: as §1

Binder | SPOT peptide array binding signal intensity
QFDLKMPSKPIHNLK | ≤ 0

target: ScFus1; assay: as above
Method in brief: as §1

Binder | SPOT peptide array binding signal intensity
QFDLKMPSKPIHNLK | 70

target: ScHof1; assay: as above
Method in brief: as §1

Binder | SPOT peptide array binding signal intensity
QFDLKMPSKPIHNLK | 0.5

target: ScHse1; assay: as above
Method in brief: as §1

Binder | SPOT peptide array binding signal intensity
QFDLKMPSKPIHNLK | 57

target: ScLsb1; assay: as above
Method in brief: as §1

Binder | SPOT peptide array binding signal intensity
QFDLKMPSKPIHNLK | 9

target: ScLsb2; assay: as above
Method in brief: as §1

Binder | SPOT peptide array binding signal intensity
QFDLKMPSKPIHNLK | 1

target: ScLsb3; assay: as above
Method in brief: as §1

Binder | SPOT peptide array binding signal intensity
QFDLKMPSKPIHNLK | 74

target: ScLsb4; assay: as above
Method in brief: as §1

Binder | SPOT peptide array binding signal intensity
QFDLKMPSKPIHNLK | 21

target: ScMyo3; assay: as above
Method in brief: as §1

Binder | SPOT peptide array binding signal intensity
QFDLKMPSKPIHNLK | ≤ 0

target: ScMyo5; assay: as above
Method in brief: as §1

Binder | SPOT peptide array binding signal intensity
QFDLKMPSKPIHNLK | ≤ 0

target: ScNbp2; assay: as above
Method in brief: as §1

Binder | SPOT peptide array binding signal intensity
QFDLKMPSKPIHNLK | 79.5

target: ScPex13; assay: as above
Method in brief: as §1

Binder | SPOT peptide array binding signal intensity
QFDLKMPSKPIHNLK | 23.8

target: ScRvs167; assay: as above
Method in brief: as §1

Binder | SPOT peptide array binding signal intensity
QFDLKMPSKPIHNLK | 2.83

target: ScSho1; assay: as above
Method in brief: as §1

Binder | SPOT peptide array binding signal intensity
QFDLKMPSKPIHNLK | 198

target: ScSla1-D1-D2; assay: as above
Method in brief: as §1

Binder | SPOT peptide array binding signal intensity
QFDLKMPSKPIHNLK | 59

target: ScSla1-D3; assay: as above
Method in brief: as §1

Binder | SPOT peptide array binding signal intensity
QFDLKMPSKPIHNLK | 150

target: SpAbp1-D1; assay: as above
Method in brief: as §1

Binder | SPOT peptide array binding signal intensity
QFDLKMPSKPIHNLK | 0.5

target: SpBbc1; assay: as above
Method in brief: as §1

Binder | SPOT peptide array binding signal intensity
QFDLKMPSKPIHNLK | 1.5

target: SpBzz1-D1; assay: as above
Method in brief: as §1

Binder | SPOT peptide array binding signal intensity
QFDLKMPSKPIHNLK | 104

target: SpBzz1-D2; assay: as above
Method in brief: as §1

Binder | SPOT peptide array binding signal intensity
QFDLKMPSKPIHNLK | ≤ 0

target: SpCyk3; assay: as above
Method in brief: as §1

Binder | SPOT peptide array binding signal intensity
QFDLKMPSKPIHNLK | ≤ 0

target: SpHof1; assay: as above
Method in brief: as §1

Binder | SPOT peptide array binding signal intensity
QFDLKMPSKPIHNLK | 9

target: SpHof1-2; assay: as above
Method in brief: as §1

Binder | SPOT peptide array binding signal intensity
QFDLKMPSKPIHNLK | 11.8

target: SpHof1-3; assay: as above
Method in brief: as §1

Binder | SPOT peptide array binding signal intensity
QFDLKMPSKPIHNLK | ≤ 0

target: SpHse1; assay: as above
Method in brief: as §1

Binder | SPOT peptide array binding signal intensity
QFDLKMPSKPIHNLK | 136

target: SpLsb1; assay: as above
Method in brief: as §1

Binder | SPOT peptide array binding signal intensity
QFDLKMPSKPIHNLK | ≤ 0

target: SpLsb4; assay: as above
Method in brief: as §1

Binder | SPOT peptide array binding signal intensity
QFDLKMPSKPIHNLK | 318

target: SpMyo1; assay: as above
Method in brief: as §1

Binder | SPOT peptide array binding signal intensity
QFDLKMPSKPIHNLK | ≤ 0

target: SpNbp2; assay: as above
Method in brief: as §1

Binder | SPOT peptide array binding signal intensity
QFDLKMPSKPIHNLK | 74.5

target: SpPex13; assay: as above
Method in brief: as §1

Binder | SPOT peptide array binding signal intensity
QFDLKMPSKPIHNLK | 1

target: SpRvs167; assay: as above
Method in brief: as §1

Binder | SPOT peptide array binding signal intensity
QFDLKMPSKPIHNLK | ≤ 0

target: SpSla1-D1-D2; assay: as above
Method in brief: as §1

Binder | SPOT peptide array binding signal intensity
QFDLKMPSKPIHNLK | 5

target: SpSla1-D3; assay: as above
Method in brief: as §1

Binder | SPOT peptide array binding signal intensity
QFDLKMPSKPIHNLK | 30
